Laboratory results: PubChem BioAssay AID1159580 (chemical genetic matrix, 2015)
“And” between values parts separate entries of the source, which are not always exact repeats. Equal entries are not always repeated. Hit rate of the full screen: of about 5,500 compounds, about 2,000 (36%) were called active. Inconclusive results (about 18%) are left out. Cut-off read from the data, not from the text of the source: active = normalized growth mostly below about 0.91 (no sharp cut-off); inconclusive = no clear call, values can overlap the other calls; inactive = mostly above about 0.92. The list shows a part of the results.

Assay: chemical genetic growth profiling, strain panel (AID 1159580);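 note: tested at 20 µM; growth read once vehicle control cultures reached saturation at 30 °C; 1 = growth at the plate median or of vehicle wells; lower values mean less growth of the strain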
Details: S. cerevisiae deletion strains, growth OD

Measured: normalized growth

CC(=O)OCC(=O)[C@@]1(O)CCC2C3CCC4=CC(=O)CC[C@]4(C)[C@@]3(F)[C@@H](O)C[C@@]21C (stereo partly specified)
inactive: locus YAL021C, strain ccr4, active compounds read low 1.03 | locus YAL026C, strain drs2, active compounds read low 1.01 | locus YAL030W, strain snc1, active compounds read low 1.01 | locus YBL061C, strain skt5, active compounds read low 1.01 | locus YBR009C, strain hhf1, active compounds read low 1.01 | locus YBR021W, strain FUR4, active compounds read low 1.01 | locus YBR023C, strain chs3, active compounds read low 1.03 | locus YBR171W, strain sec66, active compounds read low 1.04 | locus YBR229C, strain ROT2, active compounds read low 1 | locus YBR231C, strain swc5, active compounds read low 0.993 | locus YBR279W, strain paf1, active compounds read low 1.02 | locus YCL011C, strain gbp2, active compounds read low 1.02 | locus YCL016C, strain dcc1, active compounds read low 1.02 | locus YCL029C, strain bik1, active compounds read low 0.995 | locus YCL061C, strain MRC1, active compounds read low 1.02 | locus YCL069W, strain vba3, active compounds read low 1.02 | locus YCR088W, strain abp1, active compounds read low 1.01 | locus YDL005C, strain med2, active compounds read low 1.02 | locus YDL035C, strain GPR1, active compounds read low 0.992 | locus YDL040C, strain nat1, active compounds read low 1 | locus YDL074C, strain BRE1, active compounds read low 1.02 | locus YDL101C, strain DUN1, active compounds read low 1.01 | locus YDL185W, strain tfp1, active compounds read low 0.995 | locus YDL192W, strain arf1, active compounds read low 1 | locus YDR001C, strain nth1, active compounds read low 1.01 | locus YDR069C, strain doa4, active compounds read low 1.01 | locus YDR101C, strain arx1, active compounds read low 0.981 | locus YDR137W, strain rgp1, active compounds read low 1.02 | locus YDR159W, strain sac3, active compounds read low 0.997 | locus YDR162C, strain NBP2, active compounds read low 0.998 | locus YDR195W, strain ref2 1 | locus YDR297W, strain sur2, active compounds read low 1 | locus YDR318W, strain mcm21, active compounds read low 1 | locus YDR334W, strain swr1, active compounds read low 1.03 | locus YDR335W, strain msn5, active compounds read low 1.01 | locus YDR388W, active compounds read low 1 | locus YDR392W, strain spt3, active compounds read low 0.989 | locus YDR502C, strain sam2, active compounds read low 1 | locus YEL003W, strain gim4, active compounds read low 1 | locus YEL037C, strain rad23, active compounds read low 1.01 | locus YEL061C, strain CIN8 (second series), active compounds read low 1.01 | locus YEL061C, strain CIN8, active compounds read low 1 | locus YER015W, strain faa2, active compounds read low 1 | locus YER016W, strain bim1, active compounds read low 1 | locus YER110C, active compounds read low 1 | locus YER111C, strain swi4, active compounds read low 1.02 | locus YER155C, strain BEM2 (second series), active compounds read low 1.01 | locus YER155C, strain BEM2, active compounds read low 1.01 | locus YER167W, strain BCK2, active compounds read low 1.01 | locus YFR010W, strain ubp6, active compounds read low 1.02 | locus YGL078C, strain dbp3, active compounds read low 1.01 | locus YGL086W, strain mad1, active compounds read low 0.989 | locus YGL167C, strain pmr1, active compounds read low 1.01 | locus YGL173C, strain kem1, active compounds read low 1.02 | locus YGL227W, strain vid30, active compounds read low 1.02 | locus YGL240W, strain doc1, active compounds read low 1.01 | locus YGL248W, strain PDE1, active compounds read low 1.01 | locus YGL253W, strain hxk2, active compounds read low 1.01 | locus YGR135W, strain pre9, active compounds read low 1.03 | locus YGR252W, strain gcn5, active compounds read low 1.05 | locus YHR013C, strain ard1, active compounds read low 1.04 | locus YHR027C, strain rpn1, active compounds read low 1.03 | locus YHR030C, strain SLT2, active compounds read low 0.997 and 1.01 | locus YHR079C, strain IRE1 (second series), active compounds read low 1.01 | locus YHR079C, strain IRE1, active compounds read low 0.995 | locus YHR094C, strain hxt1, active compounds read low 1.01 | locus YHR129C, strain ARP1, active compounds read low 1.01 | locus YHR142W, strain chs7, active compounds read low 1.01 | locus YHR200W, strain rpn10, active compounds read low 0.996 | locus YIL066C, strain RNR3, active compounds read low 0.995 | locus YIL073C, strain SPO22, active compounds read low 1.03 | locus YIL125W, strain kgd1, active compounds read low 1 | locus YIR030C, strain dcg1, active compounds read low 0.998 | locus YJL092W, strain hpr5, active compounds read low 1.02 | locus YJL095W, strain BCK1 (second series), active compounds read low 1.01 | locus YJL095W, strain BCK1, active compounds read low 1.03 and 1 | locus YJL115W, strain asf1, active compounds read low 1.03 | locus YJL129C, strain trk1, active compounds read low 1.03 | locus YJL134W, strain LCB3, active compounds read low 1.01 | locus YJL154C, strain vps35, active compounds read low 1.01 | locus YJL164C, strain tpk1, active compounds read low 1.01 | locus YJL166W, strain qcr8, active compounds read low 1.02 | locus YJL168C, strain set2, active compounds read low 1.01 | locus YJL187C, strain SWE1 (second series), active compounds read low 1.01 | locus YJL187C, strain SWE1, active compounds read low 1.01 | locus YJR043C, strain POL32, active compounds read low 0.993
